Measured values taken from PubChem BioAssay (EPA / NIEHS).
Records with an inconclusive call do not appear. Activity calls are given as the source filed them. Rule for the calls, unless noted: active = hit-call score of the fitted dose curve at least 0.9, where 1 is the maximum; inconclusive = response in the unintended direction; inactive = score below 0.9.

Tests used:
[1] = TOX21_p53_BLA_p2_viability: Viability Assessment in the Tox21 HCT-116 p53 Agonism Beta-lactamase Assay, Phase 2 (AID 2283591);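 note: compound exposure lasted 16 h at 37 °C; actives lower the ATP signal meaning cytotoxicity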
In short: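 Cytotoxicity readout: CellTiter-Glo ATP luminescence, 30 min at room temperature, after the beta-lactamase read. Cells were HCT116 exposed 16 h at 37C to compounds pin-transferred at 217-fold dilution from DMSO stocks.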

[2] = target: Cellular tumor antigen p53 (Homo sapiens) (UniProt P04637); experiment: TOX21_p53_BLA_p2_ratio: Tox21 HCT-116 p53 Agonism Beta-lactamase Assay, Ratio, Phase 2 (AID 2283592)
In short: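 Ratio endpoint: beta-lactamase cleavage of CCF4-AM, blue (460 nm) over green (530 nm). HCT116 reporter line; 16 h treatment, 37C; substrate 2 h RT.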

[3] = TOX21_p53_BLA_p3_viability: Viability Assessment in the Tox21 HCT-116 p53 Agonism Beta-lactamase Assay, Phase 3 (AID 2283593);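 note: cells exposed to compound for 16 h before reading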
In short: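 Cellular ATP was quantified by CellTiter-Glo luminescence, read after 30 min at room temperature. Beforehand, HCT116 cells (4000/well) received compound 5 h post-seeding, 217-fold diluted from DMSO, then incubated 16 h at 37C.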

[4] = target: Cellular tumor antigen p53 (Homo sapiens) (UniProt P04637); experiment: TOX21_p53_BLA_p3_ratio: Tox21 HCT-116 p53 Agonism Beta-lactamase Assay, Ratio, Phase 3 (AID 2283596)
In short: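 Cells were seeded at 4000/well, rested 5 h at 37C, then dosed with DMSO compound solutions (217-fold dilution) for 16 h. CCF4-AM substrate was loaded for 2 h at room temperature, and the 460/530 nm emission ratio was fitted for gain of signal versus DMSO.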

[5] = target: Cellular tumor antigen p53 (Homo sapiens) (UniProt P04637); experiment: TOX21_p53_BLA_p5_ratio: Tox21 HCT-116 p53 Agonism Beta-lactamase Assay, Ratio, Phase 5 (AID 2283599)
In short: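 Beta-lactamase reporter ratio (blue 460 nm over green 530 nm, 405 nm excitation) after 2 h CCF4-AM loading, in HCT-116 cells exposed 16 h at 37 C to compounds pinned at 217-fold dilution. Increases relative to DMSO baseline scored.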

[6] = TOX21_p53_BLA_p5_viability: Viability Assessment in the Tox21 HCT-116 p53 Agonism Beta-lactamase Assay, Phase 5 (AID 2283600)
In short: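 Luciferase-coupled ATP quantitation of cells treated for 16 h (37C, 5% CO2) with test chemicals delivered in DMSO via a 217-fold dilution; 4000 cells/well; reagent incubated 30 min at room temperature before luminescence reading.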

[7] = target: Cellular tumor antigen p53 (Homo sapiens) (UniProt P04637); experiment: TOX21_p53_BLA_p4_ratio: Tox21 HCT-116 p53 Agonism Beta-lactamase Assay, Ratio, Phase 4 (AID 2283601)
In short: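 Signal is the blue/green (460nm/530nm) ratio of cleaved versus uncleaved CCF4-AM substrate, read after 2 h substrate loading. Cells were HCT116 carrying the p53-responsive beta-lactamase reporter, dosed 16 h at 37C, 5% CO2; CellTiter-Glo measured in parallel.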

[8] = ACEA_ER_AUC_viability: ACEA Biosciences xCELLigence Real-Time Cell Analysis on Estrogen Receptor Agonism for Viability (AID 2283782);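 note: hit means loss of impedance signal meaning reduced cell growth or viability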
In short: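 Viability endpoint: reduced impedance area under the curve relative to DMSO, recorded by real-time electrode sensing over ~80 h of continuous exposure. Duplicate plates of T47D in hormone-depleted medium; eight concentrations, 1:4 dilutions, 100 uM maximum.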

[9] = CCTE_Harrill_HTTr_Viability_MCF7: CCTE's 6-hour Cell Viability Assessment for the High-Throughput Transcriptomics (HTTr) Platform, in MCF-7 cells cultured in DMEM + 10% fetal bovine serum, Harrill Lab (AID 2284010; active = hit-call score of the fitted dose curve at least 0.9, where 1 is the maximum; inactive = score below 0.9)
In short: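 Propidium iodide exclusion, imaged by high-content analysis, gauged viability after a six-hour exposure across eight concentrations. Cells were MCF-7 grown in DMEM with 10% fetal bovine serum; fits run in both directions against DMSO.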

[10] = CCTE_Harrill_HTTr_Apoptosis_MCF7: CCTE's 6-hour Apoptosis Assessment for the High-Throughput Transcriptomics (HTTr) Platform, in MCF-7 cells cultured in DMEM + 10% fetal bovine serum, Harrill Lab (AID 2284011; active = hit-call score of the fitted dose curve at least 0.9, where 1 is the maximum; inactive = score below 0.9)
In short: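 MCF-7 cells in DMEM + 10% fetal bovine serum were exposed to chemicals for 6 hours over an eight-point dilution series. Caspase-3/7 activation was imaged by high content imaging with CellEvent Caspase 3/7 Green; bidirectional fitting used DMSO as baseline.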

[11] = target: Thyroid hormone receptor alpha (Rattus norvegicus) + Thyroid hormone receptor beta (Rattus norvegicus) (UniProt P18113+P63059); experiment: TOX21_TR_LUC_GH3_Antagonist_Followup: Tox21 GH3 Thyroid Hormone Receptor Antagonism Luciferase Follow-Up Assay (AID 2283942)
In short: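 Loss of T3-driven (1.0 nM final) reporter activity in GH3 cells was read by ONE-Glo luminescence after 24 h incubation at 37C; 15-point compound series spanned 92 uM to 5nM final, 1,500 cells/well.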

[12] = target: THRA (gene 7067) (UniProt P10827); experiment: TOX21_TRA_COA_Antagonist_Followup_ratio: Tox21 Thyroid Hormone Receptor alpha Antagonism through Coactivator Recruitment Follow-Up Assay, Ratio (AID 2283953)
In short: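 GST-TRα LBD 2.5 nM, BSA 0.10%, + cpd; then FITC-SRC-2 peptide 200 nM + Tb-anti-GST Ab 2 nM. TR-FRET ratio 520/495 nm. Norm: DMSO = 0%, T3 = 100%.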

[13] = target: THRB (gene 7068) (UniProt P10828); experiment: TOX21_TRB_BLA_Antagonist_Followup_ratio: Tox21 Thyroid Hormone Receptor beta Antagonism Beta-lactamase (BLA) Follow-Up Assay, Ratio (AID 2283958)
In short: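 Beta-lactamase reporter ratio (460/530 nm, CCF4-AM substrate, 2 h room temperature) was read in TRb-bla HEK293T cells after 18 h compound treatment (11 concentrations, triplicate) at 37C in 2% charcoal-stripped FBS medium. Loss of signal fitted against DMSO.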

[14] = target: THRB (gene 7068) (UniProt P10828); experiment: TOX21_TRB_COA_Antagonist_Followup_ratio: Tox21 Thyroid Hormone Receptor beta Antagonism through Coactivator Recruitment Follow-Up Assay, Ratio (AID 2283967)
In short: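 Coactivator recruitment to the GST-tagged TRb ligand-binding domain (5.0 nM) was read as the 520/495 nm TR-FRET ratio, using 200 nM fluorescein SRC-2 peptide and 2 nM terbium anti-GST. Scaled between DMSO and T3 wells; loss of signal fitted.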

[15] = TOX21_TR_RXR_BLA_Antagonist_Followup_viability: Viability Assessment in the Tox21 Thyroid Hormone Receptor beta Retinoid X Receptor alpha (RXRa) Antagonism Beta-lactamase (BLA) Follow-Up Assay (AID 2283979)
In short: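 Follow-up compounds (11 concentrations, triplicate) were incubated 16 h at 37C/5% CO2 with HEK293T RXRa-bla cells seeded at 2,500/well in charcoal-stripped-serum medium. ATP content by CellTiter-Glo luminescence gave viability; curves fitted in both directions against DMSO.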

[16] = CCTE_Deisenroth_AIME_96WELL_CTox_Active: Cytotoxicity Assessment (CTOX) in CCTE's 96-well Estrogen Receptor Transactivation Assay with AIME metabolic competence (metabolism positive), Deisenroth Lab (AID 2284028)
In short: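 Cytotoxicity in VM7Luc4E2 breast cells after 24 h exposure to medium from a 2 h metabolic pre-incubation with induced rat hepatic S9 in alginate microspheres; fluorescent live-cell protease readout, 10-point series 0.002–200 uM, n=4.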

[17] = CCTE_Deisenroth_AIME_96WELL_CTox_Inactive: Cytotoxicity Assessment (CTOX) in CCTE's 96-well Estrogen Receptor Transactivation Assay without AIME metabolic competence (metabolism negative), Deisenroth Lab (AID 2284029)
In short: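 Metabolism-negative mode: alginate-water lids without rat S9, 2 h pre-incubation of 10-point series (0.002 - 200 uM). Conditioned medium on VM7Luc4E2 cells 24 h; loss of fluorescent live-cell protease signal marks cytotoxicity.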

Measured: AC50

Chain of Cellular tumor antigen p53 (Homo sapiens) (P04637 whole entry, looked up): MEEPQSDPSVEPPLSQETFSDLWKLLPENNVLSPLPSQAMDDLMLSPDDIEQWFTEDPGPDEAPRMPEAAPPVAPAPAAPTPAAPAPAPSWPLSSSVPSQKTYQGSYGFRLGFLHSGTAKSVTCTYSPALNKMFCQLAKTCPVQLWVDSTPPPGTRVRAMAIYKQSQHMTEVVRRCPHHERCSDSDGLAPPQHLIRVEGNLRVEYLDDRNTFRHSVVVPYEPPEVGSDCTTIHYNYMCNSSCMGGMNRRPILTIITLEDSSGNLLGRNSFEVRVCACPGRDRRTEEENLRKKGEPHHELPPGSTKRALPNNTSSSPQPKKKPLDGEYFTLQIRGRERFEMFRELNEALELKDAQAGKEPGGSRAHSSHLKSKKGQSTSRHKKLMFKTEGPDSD
Chain of THRB (gene 7068) (P10828 whole entry, looked up, the tested form may be a part): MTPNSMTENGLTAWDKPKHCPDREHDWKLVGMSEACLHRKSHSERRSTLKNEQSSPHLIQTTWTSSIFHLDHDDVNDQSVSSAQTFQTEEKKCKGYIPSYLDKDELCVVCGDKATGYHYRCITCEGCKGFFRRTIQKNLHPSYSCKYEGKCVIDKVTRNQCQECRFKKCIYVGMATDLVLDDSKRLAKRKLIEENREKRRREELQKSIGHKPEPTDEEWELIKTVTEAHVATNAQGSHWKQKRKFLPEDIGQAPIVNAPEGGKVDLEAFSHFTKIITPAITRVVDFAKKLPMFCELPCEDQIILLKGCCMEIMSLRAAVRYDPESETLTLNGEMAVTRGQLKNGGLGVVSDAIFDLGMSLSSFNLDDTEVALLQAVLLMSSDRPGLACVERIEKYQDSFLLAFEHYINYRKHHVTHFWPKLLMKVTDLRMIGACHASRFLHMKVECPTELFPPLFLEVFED
Chain of THRA (gene 7067) (P10827 whole entry, looked up, the tested form may be a part): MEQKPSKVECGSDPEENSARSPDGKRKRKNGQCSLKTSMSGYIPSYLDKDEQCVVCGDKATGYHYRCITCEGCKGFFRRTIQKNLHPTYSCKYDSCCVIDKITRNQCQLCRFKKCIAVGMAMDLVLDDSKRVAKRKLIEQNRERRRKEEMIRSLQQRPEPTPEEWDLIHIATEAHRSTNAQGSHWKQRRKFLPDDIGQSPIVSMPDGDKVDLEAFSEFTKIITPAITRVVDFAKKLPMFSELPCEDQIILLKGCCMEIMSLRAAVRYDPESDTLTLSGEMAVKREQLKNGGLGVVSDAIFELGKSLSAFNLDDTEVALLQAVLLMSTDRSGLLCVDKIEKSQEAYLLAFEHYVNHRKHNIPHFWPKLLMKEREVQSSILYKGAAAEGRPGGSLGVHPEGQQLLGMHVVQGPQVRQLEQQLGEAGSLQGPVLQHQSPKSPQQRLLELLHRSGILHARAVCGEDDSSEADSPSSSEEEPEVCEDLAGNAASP

CCN(CC)c1ccc(N)cc1
inactive: [1] | [3] | [5] | [6]
active: [2] 31.2 µM | [4] 69.7 µM | [7] 73.4 µM

NCCC(O)(P(=O)(O)O)P(=O)(O)O
inactive: [1] | [2] | [3] | [4] | [5] | [7]

NC(=O)c1ncn([C@@H]2O[C@H](CO)[C@@H](O)[C@H]2O)c1N
inactive: [1] | [2] | [3] | [4] | [6] | [7]

COc1ccc(C(=O)N2CCN(CC(=O)N3CCOCC3)CC2)cc1
inactive: [1] | [2] | [3] | [4] | [6] | [7]

CC(O)C(CO)C(C)O (stereo not drawn)
inactive: [1] | [2] | [3] | [4] | [6] | [7]

Cc1ccc2c(ccc3ccccc32)c1
inactive: [1] | [2] | [3] | [4] | [5] | [7]

[O]=[Zr]
inactive: [1] | [2] | [3] | [4] | [6]

Cc1cccc(Nc2ncccc2C(=O)O)c1C
inactive: [1] | [2] | [3] | [4] | [5] | [7]

CC(C)(O)C#CC(C)(C)O
inactive: [1] | [2] | [3] | [4] | [6]

Nc1c(Br)cc(Br)cc1CNC1CCC(O)CC1 (stereo not drawn)
inactive: [1] | [2] | [3] | [4] | [5] | [7]

COc1ccc2cc([C@H](C)C(=O)O)ccc2c1
inactive: [1] | [2] | [3] | [4] | [5] | [7] | [8] | [9] | [10]

CC(O)[C@@H]1NC(=O)[C@H](Cc2ccccc2)NC(=O)[C@H](C(C)O)NC(=O)[C@H](CCCCN)NC(=O)[C@H](Cc2c[nH]c3ccccc23)NC(=O)[C@H](Cc2ccccc2)NC(=O)[C@H](Cc2ccccc2)NC(=O)[C@H](CC(N)=O)NC(=O)[C@H](CCCCN)NC(=O)[C@@H](NC(=O)CNC(=O)[C@H](C)N)CSSC[C@@H](C(=O)O)NC(=O)[C@H](CO)NC1=O (stereo partly drawn)
inactive: [1] | [2] | [3] | [4] | [6] | [7]

CC(=O)Nc1ccn(C2COC(COC(=O)c3ccccc3)O2)c(=O)n1 (stereo not drawn)
active: [2] 5.44 µM | [4] 11.7 µM
not listed: [6] | [8] | [9] | [10] | [16] | [17]
inactive: all other assays above

CC(C)(c1ccccc1)c1ccccc1
inactive: [1] | [2] | [3] | [4] | [5] | [7] | [16] | [17]
